Here are results for ten molecules from PubChem BioAssay (NCATS).

Several values for one entry are separate records, joined by “and”; a condition that tells them apart may be missing. Equal values may be shown once. Records with an inconclusive call do not appear. A number with no mark means an inactive call. Activity calls are given as the source filed them. Calls come from the whole dose curve; as a rule, active = well fitted inhibition curve with a large enough effect; inconclusive = small, poorly fitted or top-dose-only effect; inactive = flat fitted curve, though single readings scatter.

In one experiment the test system is Dd2. The experiment is described as follows: qHTS profiling for inhibitors of Plasmodium falciparum proliferation (AID 504749). Note: potency is the fitted concentration of half-maximal effect. The following applies: P. falciparum in erythrocytes, SYBR Green DNA, 72 h; series mostly up to 28.7 µM. The essentials: (§1)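 In a 72 h erythrocytic culture (37 C, humidified, 5% CO2) at 2.5% hematocrit and 0.3% starting parasitemia, compounds were tested; SYBR Green I in detergent lysis buffer stained parasite DNA overnight.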

Another experiment has as its system ECU. Described as above. The following applies: P. falciparum in erythrocytes, SYBR Green DNA, 72 h; series mostly up to 28.7 µM. The essentials: as §1
For another experiment, the system named is FAB9. Described as above. The following applies: P. falciparum in erythrocytes, SYBR Green DNA, 72 h; series mostly up to 28.7 µM. The method in brief: as §1
The subject of a further experiment is HB3. The experiment is described as above. The following applies: P. falciparum in erythrocytes, SYBR Green DNA, 72 h; series mostly up to 28.7 µM. The method in brief: as §1
In the next experiment the test system is ICS. The description is as above. The following applies: P. falciparum in erythrocytes, SYBR Green DNA, 72 h; series mostly up to 28.7 µM. The essentials: as §1
The next experiment relates to JCK. Described as above. As to conditions: P. falciparum in erythrocytes, SYBR Green DNA, 72 h; series mostly up to 28.7 µM. The method in brief: as §1
The next experiment deals with N140. Described as above. The following applies: P. falciparum in erythrocytes, SYBR Green DNA, 72 h; series mostly up to 28.7 µM. The method in brief:
as §1

The test system of the next experiment is P93_24. The experiment is described as above. As to conditions: P. falciparum in erythrocytes, SYBR Green DNA, 72 h; series mostly up to 28.7 µM. The essentials: as §1
The next experiment deals with P94_40. The experiment is described as above. As to conditions: P. falciparum in erythrocytes, SYBR Green DNA, 72 h; series mostly up to 28.7 µM. The method in brief: as §1
A further experiment relates to PAD. The experiment is described as above. As to conditions: P. falciparum in erythrocytes, SYBR Green DNA, 72 h; series mostly up to 28.7 µM. The essentials:
as §1

The test system of the next experiment is PC15. Described as above. As to conditions: P. falciparum in erythrocytes, SYBR Green DNA, 72 h; series mostly up to 28.7 µM. The essentials: as §1
The next experiment deals with PC26. Described as above. As to conditions: P. falciparum in erythrocytes, SYBR Green DNA, 72 h; series mostly up to 28.7 µM. The method in brief: as §1
The next experiment has as its system PC49. Described as above. As to conditions: P. falciparum in erythrocytes, SYBR Green DNA, 72 h; series mostly up to 28.7 µM. The essentials: as §1
The next experiment relates to SC27B. Described as above. The following applies: P. falciparum in erythrocytes, SYBR Green DNA, 72 h; series mostly up to 28.7 µM. The method in brief:
as §1

Another experiment relates to TAB109. The experiment is described as above. The following applies: P. falciparum in erythrocytes, SYBR Green DNA, 72 h; series mostly up to 28.7 µM. The method in brief: as §1
A further experiment deals with TAB113. Described as above. As to conditions: P. falciparum in erythrocytes, SYBR Green DNA, 72 h; series mostly up to 28.7 µM. The method in brief: as §1
In another experiment the test system is TAB165. The experiment is described as above. As to conditions: P. falciparum in erythrocytes, SYBR Green DNA, 72 h; series mostly up to 28.7 µM. The essentials:
as §1

For a further experiment, the system named is W2. The experiment is described as above. The following applies: P. falciparum in erythrocytes, SYBR Green DNA, 72 h; series mostly up to 28.7 µM. The essentials: as §1
In another experiment the test system is CRL-7250. The experiment is described as follows: Cytotoxic Profiling of Annotated Libraries Using Quantitative High-Throughput Screening (AID 1296008). For max response: % is set by controls: 0 for no effect and ±100 for the full control effect. The following applies: Five cell lines viability, CellTiter-Glo ATP luminescence, 48-72 h; max response: stronger effect = lower value. The method in brief: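 Cytotoxicity was measured as CellTiter-Glo ATP luminescence, read after 10 min at room temperature. Compound treatment of the cells lasted 48 or 72 hr at 37 degrees Celsius in a qHTS format.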

A further experiment relates to GB4. As to the kind of experiment: qHTS profiling for inhibitors of Plasmodium falciparum proliferation (AID 504749). Note: potency is the fitted concentration of half-maximal effect. As to conditions: P. falciparum in erythrocytes, SYBR Green DNA, 72 h; series mostly up to 28.7 µM. The essentials: as §1
Note: nearly all actives have a fitted effect of over 60% in size.

`O=C(O)CN(CCN(CC(=O)O)CC(=O)O)CCN(CC(=O)O)CC(=O)O`: the Potency result in the experiment on Dd2, with ECU, in the experiment on FAB9, in the experiment with HB3, in the experiment with ICS and in the experiment on JCK was “inactive” throughout. The Potency entry with N140, with P93_24, with P94_40, with PAD, in the experiment with PC15 and in the experiment on PC26 was “inactive” each time. For the same molecule, the Potency result in the experiment on PC49, with SC27B, in the experiment on TAB109, in the experiment on TAB113, in the experiment with TAB165 and in the experiment with W2 was “inactive” in each case. Besides, the max response with CRL-7250 is -4.18%.

In the case of `COc1ccc(CN(CCN(C)C)c2ccccn2)cc1`, the Potency result in the experiment with ECU, with FAB9, in the experiment with HB3, with ICS, in the experiment on P93_24 and in the experiment on P94_40 was “inactive” in each case. Besides, the Potency result with PAD, with PC15, with PC26, in the experiment on TAB113 and in the experiment on TAB165 was “inactive” throughout. Further, the Potency with GB4 was 6.01 µM (active); with JCK, 1.26 µM (active); in the experiment on PC49 it was 0.178 µM (active); in the experiment with W2, 7.57 µM (active). Further, in the experiment on CRL-7250, the max response was 1.58%.

Turning to `CCCN1C[C@H](CSC)C[C@@H]2c3cccc4[nH]cc(c34)C[C@H]21`, the Potency entry in the experiment with FAB9, in the experiment on HB3, in the experiment with PC15 and in the experiment with PC49 was “inactive” throughout. For the same molecule, the Potency was 11.2 µM (active) with ICS; 11.2 µM (active) with SC27B; 12.6 µM (active) in the experiment with TAB109; 14.1 µM (active) in the experiment on TAB165; 5.36 µM (active) in the experiment with W2. Besides, the max response in the experiment with CRL-7250 was -3.21% and -8.84%.

For the molecule `OCCN1CCN(CCCN2c3ccccc3C=Cc3ccccc32)CC1`, the Potency was 4.47 µM (active) in the experiment with Dd2; 2.82 µM (active) in the experiment on ECU; 6.75 µM (active) in the experiment with GB4; 8.91 µM (active) in the experiment on HB3; 4.47 µM (active) in the experiment on ICS; 3.55 µM (active) in the experiment on N140. Further, the Potency with P93_24 was 7.94 µM (active); in the experiment with P94_40 it was 5.01 µM (active); in the experiment with PAD it was 3.55 µM (active); in the experiment with PC15 it was 2.24 µM (active); in the experiment with PC26, 4.78 µM (active); with PC49, 1.41 µM (active). Further, the Potency is 7.94 µM (active) in the experiment on SC27B; 7.94 µM (active) with TAB109; 6.31 µM (active) with TAB113; 5.62 µM (active) in the experiment on TAB165; 1.51 µM (active) in the experiment with W2. Further, the molecule was called inactive in the experiment on CRL-7250.

Consider `CCC(=O)c1ccc2c(c1)N(CCCN(C)C)c1ccccc1S2`, for which the Potency in the experiment with Dd2 was 7.94 µM (active); with ICS, 8.91 µM (active); in the experiment with W2, 3.01 µM (active). Besides, the Potency entry in the experiment with ECU, with HB3, in the experiment on PC49 and with SC27B was “inactive” each time. Besides, in the experiment with CRL-7250, the max response is -1.9%.

For the molecule `Cc1nc2sccn2c(=O)c1CCN1CCC(=C(c2ccc(F)cc2)c2ccc(F)cc2)CC1`, in the experiment on FAB9, the Potency entry is “inactive”. The Potency in the experiment with ICS is 8.91 µM (active); in the experiment with P94_40, 11.2 µM (active); in the experiment with TAB165, 12.6 µM (active). The result in the experiment with CRL-7250 was inactive.

For `O=C1CC2(CCCC2)CC(=O)N1CCCCN1CCN(c2ncccn2)CC1`, the Potency result in the experiment on Dd2, in the experiment on FAB9, with HB3, in the experiment with ICS, in the experiment on JCK and with N140 was “inactive” in each case. The Potency entry in the experiment on P93_24, with P94_40, in the experiment with PAD, in the experiment on PC15, with PC49 and with SC27B was “inactive” in each case. The Potency entry in the experiment on TAB109, in the experiment with TAB113 and in the experiment on TAB165 was “inactive” in each case. Further, the molecule was called inactive in the experiment with CRL-7250.

Regarding `Brc1c(NC2=NCCN2)ccc2nccnc12`, the Potency result with Dd2, in the experiment on FAB9, in the experiment on JCK, in the experiment with P94_40, in the experiment with PC49 and in the experiment with SC27B was “inactive” in each case. In addition, the Potency in the experiment with GB4 is 12 µM (active); with ICS, 3.98 µM (active); with P93_24 it was 11.2 µM (active); in the experiment on W2 it was 5.36 µM (active). Besides, the max response with CRL-7250 was -13%.

For the molecule `CCCC(C(=O)OCCN(CC)CC)(c1ccccc1)c1ccccc1`, the Potency in the experiment on Dd2 is 14.1 µM (active); in the experiment with ECU, 10 µM (active); in the experiment with GB4, 10.7 µM (active); in the experiment on ICS it was 5.62 µM (active); with PAD, 11.2 µM (active); in the experiment with PC15, 10 µM (active). Besides, the Potency is 12 µM (active) in the experiment with PC26; 7.08 µM (active) in the experiment with PC49; 11.2 µM (active) in the experiment on TAB109; 10 µM (active) in the experiment with TAB113; 7.57 µM (active) with W2. Moreover, in the experiment on CRL-7250, the max response is -17.9%.

Regarding `CN(C)CC/C=C1\c2ccccc2COc2ccccc21`, the Potency with Dd2 is 8.91 µM (active); with W2, 1.2 µM (active). The Potency entry in the experiment with ECU, with FAB9, in the experiment on HB3, with JCK, in the experiment on PAD and in the experiment on PC15 was “inactive” in each case. For the same molecule, the max response in the experiment on CRL-7250 is -15.2%.
